# PAFAH1B2 inh: inhibitors of human PAFAH1B2; P68402; recombinant PAFAH1B2, FP-rhodamine activity probe, fluorescence polarization; inhibition, % at 3.39 µM; 340,000 compounds, 1.2% hits;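 active = inhibition above the mean of all tested compounds plus 3 SD, cut at about 24% in these data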
# Target sequence (P68402 whole entry, looked up): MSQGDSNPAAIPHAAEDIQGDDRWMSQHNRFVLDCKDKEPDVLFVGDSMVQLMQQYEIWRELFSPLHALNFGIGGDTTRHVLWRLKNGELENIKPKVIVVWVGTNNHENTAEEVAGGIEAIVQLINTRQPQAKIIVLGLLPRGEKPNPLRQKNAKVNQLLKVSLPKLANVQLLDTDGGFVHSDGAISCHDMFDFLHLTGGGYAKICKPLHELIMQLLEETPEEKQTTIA
# PAFAH2 inh: PAFAH2 (human) inhibition; recombinant PAFAH2, FP-rhodamine activity probe, fluorescence polarization; 340,000 compounds, 0.99% hits; inhibition, % at 3.39 µM;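 active = inhibition above the mean over all tested compounds plus 3 SD, cut at about 30% in these data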;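 note: inhibitors block probe labeling of enzyme so polarization drops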
# pPAFAH FP inh: pPAFAH (human) enzyme inhibition. 330,000 compounds, 1.5% hits. Q13093. inhibition, % at 3.39 µM. recombinant pPAFAH, FP-rhodamine probe fluorescence polarization;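 active = inhibition above the mean inhibition across the screen plus 3 SD, cut at about 25% in these data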;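 note: inhibitors block binding of the rhodamine activity-based probe so polarization drops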
# PAFAH1B3 inh: PAFAH1B3 (human) inhibition; recombinant PAFAH1B3, FP-rhodamine probe, fluorescence polarization; inhibition, % at 3.39 µM; 340,000 compounds, 0.28% hits;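 active = inhibition above the screen-wide average of all tested compounds plus 3 SD, cut at about 25% in these data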
# Target sequence (Q15102 whole entry, looked up): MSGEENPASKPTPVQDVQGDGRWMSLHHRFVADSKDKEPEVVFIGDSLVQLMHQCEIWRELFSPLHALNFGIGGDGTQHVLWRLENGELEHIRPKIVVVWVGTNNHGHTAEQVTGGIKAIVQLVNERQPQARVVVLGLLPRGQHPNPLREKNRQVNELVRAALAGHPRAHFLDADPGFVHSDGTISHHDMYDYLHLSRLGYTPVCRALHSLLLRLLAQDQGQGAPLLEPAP
# HTRA1 inh: HTRA1 (human) protease inhibition; Q92743; recombinant HTRA1, FP-rhodamine activity-based probe, fluorescence polarization; inhibition, % at 5.96 µM; 340,000 compounds, 0.5% hits; in the data active = inhibition above about 36%
# DAGLB inh: diacylglycerol lipase beta (human) inhibition | 340,000 compounds, 0.059% hits | Q8NCG7 | HEK293T DAGLB membrane lysate, EnzChek fluorogenic substrate | inhibition, % at 5.17 µM | AID 504411; in the data active = inhibition above about 34%
# pPAFAH confirm: pPAFAH (human) inhibition, confirmed | recombinant pPAFAH, FP-Rh probe fluorescence polarization | 2,300 compounds, 72% hits | AID 463230 | inhibition, % at 3.39 µM | shares compounds with pPAFAH FP inh;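 active = mean inhibition of the triplicate above the hit cutoff set for the earlier primary screen, cut at about 25% in these data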
# HTRA1 conf: confirmation of human HTRA1 inhibitors; shares compounds with HTRA1 inh; recombinant HTRA1, FP-rhodamine activity-based probe, fluorescence polarization; inhibition, % at 5.96 µM; 1,600 compounds, 66% hits; AID 540248;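 active = mean inhibition over three repeats above a set limit taken from the earlier primary screen, cut at about 37% in these data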;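 note: inhibitors block probe binding so polarization drops and inhibition rises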
# Hits are given with their value; - = inactive; . = no result given. Rows were chosen to be rich in hits. Some 2.8% of all compounds tested hit in one or more screens of this group.
SMILES,PAFAH1B2 inh,PAFAH2 inh,pPAFAH FP inh,PAFAH1B3 inh,HTRA1 inh,DAGLB inh,pPAFAH confirm,HTRA1 conf
O=C(c1cc2cc(Cl)ccc2[nH]1)N1CCN(C(=O)c2ccco2)CC1,-,-,-,-,-,-,.,.
CCNc1ccc(Br)cc(C(=O)/C=C/c2ccc(Cl)cc2Cl)c1=O,-,33,66,-,64,-,34,59
CCn1c(SCC(=O)c2ccc(O)c(O)c2)nnc1-c1ccc(C)cc1,-,44.6,43.1,-,48.8,-,71.8,76.5
O=[N+]([O-])c1ccc(N/N=C/c2cccc(O)c2O)cc1,-,-,59.8,31.5,63.8,-,56.5,45.7
C=CCNC(=S)NNC(=O)Cn1c(-c2ccccc2)cc(=O)n2ncnc12,-,-,-,-,-,-,.,.
CC1CCCC(C)N1/N=C/c1ccc(O)c(O)c1 (stereo not given),-,-,45,-,43,-,-,-
O=C(NCCc1ccccc1)c1ccc(=O)oc1,-,-,-,-,-,-,.,.
CC(C)N(C(=S)Nc1cccnc1)c1ccccc1,-,-,-,-,-,-,.,.
C/C(=N\NC(=O)c1cc2ccccc2cc1O)c1cc2ccccc2o1,-,-,41.4,-,36.4,-,34.0,-
O=c1cc(-c2ccc(O)cc2)oc2c(-c3c(O)cc(O)c4c(=O)cc(-c5ccc(O)cc5)oc34)c(O)cc(O)c12,40,57,63,56,53,-,68,50
Cc1c(C(=O)NNC(=O)c2ccccc2O)oc2ccc(Br)cc12,-,-,57.9,-,41.4,-,69.8,69.1
Oc1cccc(C=Nc2cccc3ccccc23)c1O,-,-,75.7,28.3,70.9,-,-,52.9
Cc1nn(C)c(C)c1NS(=O)(=O)c1c(C)n[nH]c1C,-,-,-,-,-,-,.,.
COc1ccc(N=C2O/C(=C/c3sc(=S)n(CC4CCCO4)c3O)N=C2C#N)cc1 (stereo not given),.,.,-,.,.,.,.,.
CNC(=O)C(=O)NCC1OCCN1S(=O)(=O)c1ccc(OC)c(OC)c1 (stereo not given),-,-,-,-,-,-,.,.
CCNC(=O)COC(=O)/C=C/c1cccs1,-,-,-,-,-,-,.,.
COc1cc(-c2nnc(SCc3cc(=O)oc4cc(O)c(O)cc34)o2)cc(OC)c1OC,-,42,59,28,47,-,75,-
Oc1ccc(/C=N/Nc2cc(N3CCCC3)nc(N3CCCC3)n2)cc1O,-,-,56,-,58,-,28,140
Oc1ccc(/C=N/Nc2ccnc3cc(Cl)ccc23)cc1O,24.6,-,35.6,54.3,42.3,-,44.7,71.7
Cc1cc2c(N)cccc2nn1,25.6,37.7,72.9,33.3,100.7,-,-,-
c1coc(-c2nc3ccccc3nc2-c2ccco2)c1,-,39.9,44.0,25.7,51.7,-,-,-
Cc1ccc(C(=O)c2cncc(Br)c2)cc1,-,-,-,-,-,-,.,.
COC(=O)/C(=C/Nc1ccc(O)cc1)[N+](=O)[O-],-,-,37,-,45,-,-,-
O=C(NCCc1ccccc1)c1ccc2nc(-c3ccco3)c(-c3ccco3)nc2c1,-,-,60.4,-,47.2,-,36.7,-
COc1ccccc1NC(=O)c1sc2nc(N3CCOCC3)c3c(c2c1N)CCCC3,-,-,-,-,-,-,.,.
SMILES,PAFAH1B2 inh,PAFAH2 inh,pPAFAH FP inh,PAFAH1B3 inh,HTRA1 inh,DAGLB inh,pPAFAH confirm,HTRA1 conf
Cc1cc(C)cc(N2C(=O)CC(Sc3ccccc3C(=O)O)C2=O)c1 (stereo not given),-,-,-,-,-,-,.,.
Cc1cccc(NC(=O)CSc2nnc(-c3ccco3)c(-c3ccco3)n2)c1C,-,41,35,-,50,-,-,-
O=C(c1ccccc1)c1ccc2nc(-c3ccco3)c(-c3ccco3)nc2c1,-,31.1,58.2,32.2,45.4,-,43.3,191.0
Cc1ccccc1C1CC(=O)c2ccccc2C1C (stereo not given),-,-,.,-,-,-,.,.
COc1ccc(NC(=O)COC(=O)c2ccc(S(=O)(=O)N3CCCC3)cc2)cc1OC,-,-,-,-,-,-,.,.
CN1C(=O)NC(c2ccccc2[N+](=O)[O-])C2=C1CCCC2=O (stereo not given),49.2,67.0,72.0,58.2,77.1,-,-,43.7
Nc1scc2c(C(=O)N/N=C/c3ccc(Cl)cc3)nn(-c3ccccc3)c(=O)c12,-,-,35.1,-,41.2,-,-,-
O=C1C(Nc2ccccc2)=C/C(=N/S(=O)(=O)c2cccs2)c2ccccc21,37.9,49.3,62.5,62.2,63.4,-,60.4,62.1
CNc1ccc(Br)cc(C(=O)/C=C/c2cc(OC)ccc2OC)c1=O,-,-,38,-,39,-,-,-
O=C(Nc1c2c(nn1-c1ccc(F)cc1)CS(=O)C2)c1ccc(Br)o1 (stereo not given),-,-,-,-,-,-,.,.
COc1cc2cc(CCCOC(=O)c3ccc4c(c3)OCO4)oc(=O)c2cc1OC,-,-,-,-,-,-,.,.
COc1ccccc1NC(=O)COC(=O)C1CCCC1,-,-,-,-,-,-,.,.
COc1ccc2sc(-c3ccc(N(C)C)cc3)c(C#Cc3cncn3C)c2c1,-,-,41.9,-,47.9,-,38.3,-
Oc1ccc(/C=N/Nc2ccnc3cc(Cl)ccc23)c(O)c1O,36.8,35.0,43.5,47.7,66.2,-,57.0,65.2
O=c1cc(-c2ccc(O)c(-c3c(O)cc(O)c4c(=O)cc(-c5ccc(O)cc5)oc34)c2)oc2cc(O)cc(O)c12,36,38,62,54,40,-,71,76
COc1ccc(-c2noc(N3CCC(C(=O)NCCCN4CCCC(C)C4)CC3)n2)cc1 (stereo not given),-,-,-,-,-,-,.,.
O=C(N/N=C/c1ccc(Sc2ccccn2)o1)c1cc2ccccc2cc1O,-,-,52.5,-,59.8,-,56.4,48.8
Cc1ccccc1OCC(=O)NNC(=O)c1cc(S(=O)(=O)N2CCOCC2)ccc1N1CCCC1,-,-,-,-,-,-,.,.
CCC(Oc1ccccc1)C(=O)Nc1nnc(S(=O)(=O)N2CCCCC2)s1 (stereo not given),-,-,-,-,-,-,.,.
Cc1nnc(SCC(=O)Nc2ccccc2F)n1-c1ccc(F)cc1,-,-,-,-,-,-,.,.
CCn1c(COC(=O)CNC(=O)c2ccccc2)nc2cc(S(=O)(=O)N(C)C)ccc21,-,-,-,-,-,-,.,.
CCCC1Nc2ccc(C(=O)O)cc2C2C=CCC12 (stereo not given),-,44.1,46.0,31.8,38.9,-,31.4,38.5
O=C(CN1C(=O)C(=O)c2ccccc21)NCCc1ccccc1,-,-,-,-,-,-,.,.
CNc1ccc(Br)cc(C(=O)/C=C/c2ccc(OC)cc2)c1=O,-,-,43,-,45,-,-,-
N#Cc1ccccc1CN1C(=O)S/C(=C/c2cccn2-c2ccc(C(=O)O)cc2)C1=O,-,-,-,-,-,-,.,.
